Results: PubChem BioAssay
Active and inactive are the calls of the source.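 How the source made its calls, unless noted: active means inhibition above 20% together with a positive visual image hit; inconclusive means visual image hit but inhibition not above 20%; inactive means no visual image hit.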

Columns and labels:
[1] = inhibitors of TNFa-induced NFkB p65 translocation, primary screen, imaging, HUVEC, MLSMR starter and 10KST1 sets (AID 438); conditions: HUVEC TNFa-induced p65 nuclear translocation; cell count: measured here: nuclei count (cytotoxicity indicator), at 2.08 µM; inhibition: at 2 µM, stronger effect = higher value, 0% TNFa-plus-vehicle, 100% no-TNFa wells;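 further: compound added about 3h40 before a 20 min TNFalpha stimulation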;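 on inhibition: signal is the nuclear over cytoplasmic p65 intensity ratio per well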
[2] = reduction of polyQ htt aggregates in cells – imaging, exon1htt(103Q)mCFP cells, high-content imaging, primary screen (AID 483;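 active means visual image review flags a hit and inhibition of aggregation exceeds 20%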;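 further: compound exposure lasted 3 days before fixation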;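 on nuclei count: percent of the per-plate median nuclei count of sample wells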); conditions: exon1htt(103Q)mCFP cell line, aggregate imaging, at 2 µM; inhibition of aggregation: stronger effect = higher value; nuclei count: measured here: cell count, toxicity
[3] = endothelial E-selectin expression blockers – imaging, HUVEC, immunofluorescence, MLSMR starter and 10KST1 sets, primary screen (AID 487;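 active means visually confirmed hit in the image check and inhibition above 20%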;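 on inhibition: signal is fraction of cell area covered by stained E-selectin grains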;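 on nuclei count: 100% = median nuclei count of all wells on the same plate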); conditions: HUVEC TNFalpha-induced E-selectin immunofluorescence imaging, at 2 µM; inhibition: stronger effect = higher value; nuclei count: measured here: cell number, toxicity
[4] = biological target: Voltage-gated potassium channel subunit beta-2 (Rattus norvegicus) (UniProt P62483); assay: inhibitors of rat Kvbeta2 reductase activity – biochemical, NADPH fluorescence, primary screen (AID 622;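 active means fluorescence slope higher than the sample average by over 3 SD, cut at about -0.22 in these data, passing the limit was not always enough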;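 further: slope of raw intensity against log time taken from 70 to 1610 s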); conditions: recombinant KvBeta, 4-cyanobenzaldehyde reduction, at 10 µM, stronger effect = higher value
Sequence of Voltage-gated potassium channel subunit beta-2 (Rattus norvegicus) (P62483 whole entry, looked up): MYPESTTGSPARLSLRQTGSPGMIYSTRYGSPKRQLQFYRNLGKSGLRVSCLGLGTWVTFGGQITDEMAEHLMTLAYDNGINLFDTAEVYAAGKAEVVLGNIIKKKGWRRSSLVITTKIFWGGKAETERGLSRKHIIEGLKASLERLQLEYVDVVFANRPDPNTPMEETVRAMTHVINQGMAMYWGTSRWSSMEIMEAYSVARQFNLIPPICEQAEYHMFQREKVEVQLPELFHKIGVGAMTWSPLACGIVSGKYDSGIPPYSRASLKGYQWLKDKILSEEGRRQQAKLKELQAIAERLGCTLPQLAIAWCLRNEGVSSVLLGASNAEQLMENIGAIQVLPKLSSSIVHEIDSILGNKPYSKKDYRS

[5] = biological target: Voltage-gated potassium channel subunit beta-2 (Rattus norvegicus) (UniProt P62483); assay: enhancers of rat Kvbeta2 NADPH turnover – biochemical, NADPH fluorescence, primary screen (AID 623;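 active means NADPH fluorescence slope more negative than the mean of all samples by about 3 SD, 99.7% confidence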;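 further: fluorescence intensity change per second fitted from 20 to 320 s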); conditions: Recombinant KvBeta, NADPH fluorescence decrease slope, 10 min; at 10 µM; stronger effect = lower value
[6] = biological target: Alpha-2C adrenergic receptor (Homo sapiens) (UniProt P18825); assay: compounds altering alpha2C-coupled GIRK flux – cell-based, HEK293 alpha2C/GIRK1/2, thallium flux, primary screen (AID 624;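 active means fluorescence slope after compound addition differing from the mean of all screened samples at 99.7% confidence, in either direction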;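 further: slope of fluorescence ratio to pre-addition baseline per second over 15 to 24 s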); conditions: thallium flux BTC fluorescence, at 10 µM, actives lie on both sides
Sequence of Alpha-2C adrenergic receptor (Homo sapiens) (P18825 whole entry, looked up): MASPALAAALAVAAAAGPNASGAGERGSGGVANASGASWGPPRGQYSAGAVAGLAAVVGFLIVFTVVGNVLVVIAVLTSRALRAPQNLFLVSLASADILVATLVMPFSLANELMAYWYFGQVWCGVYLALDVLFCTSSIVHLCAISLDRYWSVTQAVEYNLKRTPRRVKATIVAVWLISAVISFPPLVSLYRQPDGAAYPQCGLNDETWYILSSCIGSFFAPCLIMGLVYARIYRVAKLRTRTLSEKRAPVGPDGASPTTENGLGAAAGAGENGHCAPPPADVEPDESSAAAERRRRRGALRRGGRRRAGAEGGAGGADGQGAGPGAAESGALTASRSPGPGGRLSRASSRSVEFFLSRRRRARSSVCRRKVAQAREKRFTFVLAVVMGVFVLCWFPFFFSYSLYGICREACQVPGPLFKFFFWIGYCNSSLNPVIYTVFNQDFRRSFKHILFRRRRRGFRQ

[7] = blockers of RIG-like receptor reporter activation – cell-based, Sendai virus stimulus, luciferase, 10K MLSCN set, TLR/RLR signaling modifier project, primary screen (AID 602276;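 active means inhibition at or above 50% at 10 µM; inactive means inhibition below 50%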;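 further: firefly luciferase from ISG56 promoter only with Renilla not read in this screen; 0% = Sendai virus plus DMSO and 100% = medium plus DMSO without virus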); conditions: HEK293 RL24 IRF3 luciferase reporter, at 10 µM, stronger effect = higher value
[8] = TLR3 IRF3 reporter activation blockers – cell-based, poly I:C stimulus, luciferase, 10K MLSCN set, primary screen (AID 602277;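 active means inhibition of the reporter signal at or above 50%; inactive means inhibition below 50%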); conditions: HEK293-TLR3 RL24 IRF3 luciferase reporter, at 10 µM, stronger effect = higher value

For `CCC(C)(C)n1nnnc1C(c1cc2cc(C)ccc2[nH]c1=O)N1CCCC1` (centres undefined), the cell count [1] was 353, the inhibition [1] was 4.2% (inactive) and the inhibition of aggregation [2] was -27.7% (inactive). The nuclei count [2] was 103%, the inhibition [3] was -273% (inactive) and the nuclei count [3] was 110%. For the same compound, the fluorescence slope [4] was -0.43 (inactive), the NADPH fluorescence slope [5] was 2.7e-05 (inactive) and the slope [6] was 0.00689 (inactive). The inhibition [7] was 13.6% (inactive) and the inhibition [8] was 28.7% (inactive).

For `COc1ccc(C2CC(c3ccc(OC)cc3)n3nc(N)nc3N2)cc1` (centres undefined), the cell count [1] was 595, the inhibition [1] was 6.1% (inactive) and the inhibition of aggregation [2] was -5.1% (inactive). For the same compound, the nuclei count [2] was 99.7%, the inhibition [3] was 28.5% (inactive) and the nuclei count [3] was 102%. The fluorescence slope [4] was -0.595 (inactive), the NADPH fluorescence slope [5] was -3.1e-05 (inactive) and the slope [6] was 0.00691 (inactive). The inhibition [7] was 6.72% (inactive) and the inhibition [8] was 20.7% (inactive).

For `CC1=C(C(=O)OCc2ccccc2)C(c2ccc(C)o2)C2=C(CCCC2=O)N1` (centres undefined), the cell count [1] was 745, the inhibition [1] was 1.9% (inactive) and the inhibition of aggregation [2] was 14.6% (inactive). The nuclei count [2] was 101%, the inhibition [3] was 29.9% (inactive) and the nuclei count [3] was 97%. The fluorescence slope [4] was -0.466 (inactive), the NADPH fluorescence slope [5] was -3.8e-05 (inactive) and the slope [6] was 0.00603 (inactive). For the same compound, the inhibition [7] was 2.43% (inactive) and the inhibition [8] was 15.6% (inactive).

In the case of `Cc1ccc(Cn2c(CN3CCOCC3)nc3c2c(=O)n(C)c(=O)n3C)cc1`, the cell count [1] was 332, the inhibition [1] was 19.7% (inactive) and the inhibition of aggregation [2] was 16.7% (inactive). For the same compound, the nuclei count [2] was 104%, the inhibition [3] was -3.6% (inactive) and the nuclei count [3] was 104%. The fluorescence slope [4] was -0.48 (inactive), the NADPH fluorescence slope [5] was -4.2e-05 (inactive) and the slope [6] was 0.00599 (inactive). For the same compound, the inhibition [7] was 2.2% (inactive) and the inhibition [8] was 26.6% (inactive).

For `Cn1cnc2c1c(=O)n(Cc1cccc(Br)c1)c(=O)n2C`, the cell count [1] was 320, the inhibition [1] was 1.4% (inactive) and the inhibition of aggregation [2] was 9.8% (inactive). For the same compound, the nuclei count [2] was 113%, the inhibition [3] was -17.1% (inactive) and the nuclei count [3] was 122%. The fluorescence slope [4] was -0.38 (inactive), the NADPH fluorescence slope [5] was 8.1e-07 (inactive) and the slope [6] was 0.00734 (inactive). The inhibition [7] was 14.2% (inactive) and the inhibition [8] was 14.4% (inactive).

For `CCCCc1cc(=O)oc2cc(OCC(=O)N(CC)CC)c(Cl)cc12`, the cell count [1] was 586, the inhibition [1] was 0% (inactive) and the inhibition of aggregation [2] was -3.9% (inactive). The nuclei count [2] was 102%, the inhibition [3] was -56.9% (inactive) and the nuclei count [3] was 123%. The fluorescence slope [4] was -0.596 (inactive), the NADPH fluorescence slope [5] was 7.2e-08 (inactive) and the slope [6] was 0.00654 (inactive). For the same compound, the inhibition [7] was 12.5% (inactive) and the inhibition [8] was 30.7% (inactive).

With `Clc1ccc(CSc2nnc(Cn3cnc4ccccc43)o2)cc1` the cell count [1] was 618, the inhibition [1] was -2.5% (inactive) and the inhibition of aggregation [2] was 20.9% (inactive). The nuclei count [2] was 72.2%, the inhibition [3] was -1.1% (inactive) and the nuclei count [3] was 98.2%. The fluorescence slope [4] was -0.48 (inactive), the NADPH fluorescence slope [5] was -1.4e-05 (inactive) and the slope [6] was 0.00613 (inactive). The inhibition [7] was -20.9% (inactive) and the inhibition [8] was -27.5% (inactive).

With `CNC(=O)CSc1nnc(-c2cc3c(C)nn(-c4ccccc4)c3s2)n1C` the cell count [1] was 428, the inhibition [1] was 4.3% (inactive) and the inhibition of aggregation [2] was 2.8% (inactive). The nuclei count [2] was 74.6%, the inhibition [3] was -35.6% (inactive) and the nuclei count [3] was 118%. For the same compound, the fluorescence slope [4] was -0.405 (inactive), the NADPH fluorescence slope [5] was 4.5e-05 (inactive) and the slope [6] was 0.00659 (inactive). The inhibition [7] was -6.24% (inactive) and the inhibition [8] was -6.6% (inactive).

With `COc1ccc(NC(=O)CCc2ccccc2)cc1NC(=O)c1ccco1` the cell count [1] was 526, the inhibition [1] was 2.3% (inactive) and the inhibition of aggregation [2] was 8.7% (inactive). The nuclei count [2] was 88.9%, the inhibition [3] was -61.5% (inactive) and the nuclei count [3] was 95.1%. The fluorescence slope [4] was -0.504 (inactive), the NADPH fluorescence slope [5] was -5e-05 (inactive) and the slope [6] was 0.0047 (inactive). For the same compound, the inhibition [7] was 16.7% (inactive) and the inhibition [8] was 37.2% (inactive).

In the case of `CCCc1cc(=O)[nH]c(/N=C(\N)Nc2ccccc2)n1`, the cell count [1] was 826, the inhibition [1] was 3.6% (inactive) and the inhibition of aggregation [2] was -12.7% (inactive). The nuclei count [2] was 94.3%, the inhibition [3] was -95.3% (inactive) and the nuclei count [3] was 138%. For the same compound, the fluorescence slope [4] was -0.431 (inactive), the NADPH fluorescence slope [5] was -2.5e-05 (inactive) and the slope [6] was 0.0048 (inactive). The inhibition [7] was 12.3% (inactive) and the inhibition [8] was 16.6% (inactive).

In the case of `CC(Sc1nc(-c2ccccc2)cc(C(F)(F)F)n1)C(=O)N1CCC(C(N)=O)CC1` (centres undefined), the cell count [1] was 446, the inhibition [1] was 7.2% (inactive) and the inhibition of aggregation [2] was 8.9% (inactive). The nuclei count [2] was 97.1%, the inhibition [3] was -45.8% (inactive) and the nuclei count [3] was 126%. For the same compound, the fluorescence slope [4] was -0.455 (inactive), the NADPH fluorescence slope [5] was -8.9e-05 (inactive) and the slope [6] was 0.00612 (inactive). For the same compound, the inhibition [7] was 17.5% (inactive) and the inhibition [8] was 24.5% (inactive).

In the case of `O=C(COC(=O)c1cccc(S(=O)(=O)N2CCc3ccccc32)c1)NC1CCS(=O)(=O)C1` (centres undefined), the cell count [1] was 611, the inhibition [1] was 8.9% (inactive) and the inhibition of aggregation [2] was -6.2% (inactive). For the same compound, the nuclei count [2] was 125%, the inhibition [3] was -104% (inactive) and the nuclei count [3] was 111%. The fluorescence slope [4] was -0.283 (inactive), the NADPH fluorescence slope [5] was -7.3e-05 (inactive) and the slope [6] was 0.00577 (inactive). The inhibition [7] was 3.1% (inactive) and the inhibition [8] was 12.9% (inactive).

With `Cc1ccc(-c2nnc(SCC(=O)N3c4ccccc4NC(=O)C3(C)C)n2N)cc1` the cell count [1] was 809, the inhibition [1] was -0.7% (inactive) and the inhibition of aggregation [2] was -26.4% (inactive). The nuclei count [2] was 93.6%, the inhibition [3] was -92% (inactive) and the nuclei count [3] was 120%. For the same compound, the fluorescence slope [4] was -0.361 (inactive), the NADPH fluorescence slope [5] was -2.3e-05 (inactive) and the slope [6] was 0.00498 (inactive). For the same compound, the inhibition [7] was -12.6% (inactive) and the inhibition [8] was -5.26% (inactive).

With `CC(C)c1nnc(NC(=O)c2cnccn2)s1` the cell count [1] was 425, the inhibition [1] was -0.5% (inactive) and the inhibition of aggregation [2] was -3.7% (inactive). For the same compound, the nuclei count [2] was 103%, the inhibition [3] was -38.5% (inactive) and the nuclei count [3] was 105%. For the same compound, the fluorescence slope [4] was -0.479 (inactive), the NADPH fluorescence slope [5] was -4.7e-05 (inactive) and the slope [6] was 0.00644 (inactive). For the same compound, the inhibition [7] was -7.98% (inactive) and the inhibition [8] was -13.6% (inactive).
